Hits are enriched below; roughly 9.3% of the tested compounds scored in any of these assays.
Abs 340nm: compound light absorbance at 340 nm, profiling panel, artefact control, biochemical, MLSMR library, data from PS, PMK, MK assays; fold change at 10 µM; AID 708, 2007; 65,000 tested, under 10 active; compound absorbance at 340 nm, fold over control;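 active means at 10 µM dose, initial 340 nm absorbance at least 2 fold that of control wells; inactive means change under 2 fold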;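 further: initial absorbance extrapolated from kinetic A340 decline of NADH oxidation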
Fluor 339 460: intrinsic fluorescence of library compounds, ex339/em460 – biochemical, MLSMR library, data from DPM-DC assay, artefact control, profiling panel; compound autofluorescence, ex339/em460 nm, NADH buffer; stronger effect = higher value; 1 = no-compound wells, NADH background; fluorescence fold increase at 10 µM; 65,000 tested, 5.5% active;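 active means at 10 µM, mean starting fluorescence two-fold or more over control wells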;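 further: signal is the first read of a kinetic run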
M1 antagonist: antagonists of rat M1 muscarinic receptor. Muscarinic acetylcholine receptor M1 (Rattus norvegicus), P08482. CHO-M1 cells, Fluo-4 calcium, ACh EC80 antagonist mode; stronger effect = lower value. B-score at 10 µM. 64,000 tested, 3.4% active. AID 628, 2007;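 active means calcium fluorescence response, raw or row-and-column corrected B-score, differing from the plate sample mean either way at a set confidence level, mostly lower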
Target sequence (P08482 whole entry, looked up): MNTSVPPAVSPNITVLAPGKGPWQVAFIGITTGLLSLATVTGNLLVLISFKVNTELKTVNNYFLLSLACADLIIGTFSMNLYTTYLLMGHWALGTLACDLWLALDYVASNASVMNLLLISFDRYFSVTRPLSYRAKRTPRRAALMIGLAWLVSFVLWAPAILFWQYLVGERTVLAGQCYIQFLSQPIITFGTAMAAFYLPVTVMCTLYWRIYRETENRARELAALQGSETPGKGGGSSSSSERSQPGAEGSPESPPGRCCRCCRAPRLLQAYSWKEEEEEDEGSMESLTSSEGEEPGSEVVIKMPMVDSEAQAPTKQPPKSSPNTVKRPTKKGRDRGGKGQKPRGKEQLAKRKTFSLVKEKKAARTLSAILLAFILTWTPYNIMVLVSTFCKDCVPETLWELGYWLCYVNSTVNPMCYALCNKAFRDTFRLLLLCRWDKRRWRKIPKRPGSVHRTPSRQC
Htt clearance: clearance of mutant huntingtin inclusions, primary screen, imaging, HeLa Exon1htt(103Q)mCFP, confocal imaging. aggregate imaging; zero = plate's median compound well. inhibition, % at 1.5 µM. 47,000 tested, 0.42% active;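 active means inhibition of aggregate fluorescence above about 70%, also judged a hit by eye on the cell image, limit read from the data, passing the limit was not always enough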;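 further: cells exposed to compound for three days before fixation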
NADH coupling: inhibitors of PK/LDH coupling enzymes, profiling panel, artefact control, biochemical, MLSMR library; coupled PK/LDH NADH assays, four targets; IC50, µM (top dose mostly 10 µM), for inactives: at the top dose inhibition; 65,000 tested, 0.02% active;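 active means single-dose screening hits from any of four coupled enzyme assays that gave an IC50 when retested across doses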;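 further: the DPM-DC format reads NADH fluorescence rather than 340 nm absorbance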
M1 ag: M1 muscarinic receptor agonists, primary screen, CHO-M1 cells, Fluo-4 calcium, agonist mode; AID 626, 2007; 64,000 tested, 3% active; Fluo-4 calcium fluorescence; stronger effect = higher value; Muscarinic acetylcholine receptor M1; B-score at 10 µM;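 active means fluorescence rise, raw or as B-score row- and column-corrected plate score, outside the 99.7% band of its plate's samples, either direction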
* hit, by the source's call.

For Cc1ccc(CNC(=O)CSc2n[nH]c(N)n2)cc1 the results were Abs 340nm 0.98, Fluor 339 460 1, M1 antagonist 0.025, Htt clearance 82*, NADH coupling 2% and M1 ag -0.24.
Cc1ccc2nc(NC3=NCN(Cc4cccnc4)CN3)nc(C)c2c1 was read as Abs 340nm 1, Fluor 339 460 1.3, M1 antagonist 0.63, NADH coupling 9% and M1 ag 0.25.
Screening Cc1oc2c(O)c(O)ccc2c(=O)c1-c1cnn(-c2ccccc2)c1 returned Abs 340nm 1.1, Fluor 339 460 1.1, M1 antagonist 0.64, NADH coupling 3% and M1 ag 0.77.
Screening Cc1nc(NC2=NCN(Cc3ccco3)CN2)nc2ccccc12 returned Abs 340nm 0.99, Fluor 339 460 1.1, M1 antagonist -2.9*, NADH coupling 9% and M1 ag -0.055.
CCOc1ccc2ccccc2c1CNCCN1CCOCC1 was read as Abs 340nm 1, Fluor 339 460 1.1, M1 antagonist -1.5, Htt clearance 70*, NADH coupling 3% and M1 ag 1.5.
For Cc1nc2nc(C)c(CCC(=O)NCc3ccc4c(c3)OCO4)c(C)n2n1 the results were Abs 340nm 0.96, Fluor 339 460 1, M1 antagonist 0.017, Htt clearance -29, NADH coupling 5% and M1 ag 0.0043.
For COc1ccc2nc(-c3ccccc3)[nH]c2c1 the results were Abs 340nm 1.1, Fluor 339 460 2.3*, M1 antagonist 0.77, NADH coupling 4% and M1 ag 0.5.
Screening Cc1c(C(=O)NCc2cccs2)oc2ccc(S(=O)(=O)N3CCOCC3)cc12 returned Abs 340nm 1.1, Fluor 339 460 1.1, M1 antagonist -0.0072, NADH coupling 4% and M1 ag 2.4.
`CCOC(=O)N1CCC(NC(=O)c2ccc3c(c2)sc2nc(-c4ccccc4)cn23)CC1` gave Abs 340nm 0.98, Fluor 339 460 2*, Htt clearance 6 and NADH coupling 8%.
`COc1ccc(-c2nc3ccccc3c(=O)n2CCN2CCOCC2)cc1` gave Abs 340nm 1, Fluor 339 460 1.1, M1 antagonist -0.034, Htt clearance 32, NADH coupling 3% and M1 ag -0.3.
COc1ccc(NC(=O)c2cnc3ccccn3c2=O)c(OC)c1 was read as Abs 340nm 1.2, Fluor 339 460 1.1, M1 antagonist 0.049, NADH coupling 1% and M1 ag 0.77.
For CCOc1ccc(-c2nc(C#N)c(NC3CC3)o2)cc1 the results were Abs 340nm 1, Fluor 339 460 3.8*, M1 antagonist -1.1, Htt clearance 39, NADH coupling 15% and M1 ag -0.062.
Screening CN(C)CCCOC(=O)c1ccccc1Cl returned Htt clearance 73*.
Screening Cc1nc(N2CCC(C)CC2)c2c(C)c(C(=O)O)sc2n1 returned Abs 340nm 1, Fluor 339 460 1.1, M1 antagonist -0.13, Htt clearance 80*, NADH coupling 11% and M1 ag 0.071.
CCOC(=O)C(Oc1ccc(=O)n(-c2ccccc2)n1)C(C)=O (configuration not stated) was read as Abs 340nm 0.97, Fluor 339 460 1.1, M1 antagonist 0.043, Htt clearance -37, NADH coupling 11% and M1 ag -0.014.
Screening Cc1oc2c(c1C(=O)Nc1cccc3ccccc13)CCCC2 returned Htt clearance 6.
`COc1ccc(N2CCN(C(=O)CCNS(=O)(=O)c3ccc(Br)s3)CC2)cc1` gave Abs 340nm 0.99, Fluor 339 460 1, M1 antagonist -0.47, Htt clearance 30, NADH coupling 2% and M1 ag -0.95.
Screening CCOC(=O)N1CCN(C(=O)c2ccc3nc4ccc(Cl)cc4c(=O)n3c2)CC1 returned Abs 340nm 1.1, Fluor 339 460 4.9*, M1 antagonist -0.4, NADH coupling 9% and M1 ag 0.044.
`CCOc1ccccc1N(C(=O)c1snc(C(N)=O)c1N)C(C(=O)NC1CCCC1)c1ccco1` (configuration not stated) gave Abs 340nm 1.1, Fluor 339 460 2.4*, M1 antagonist 0.038, NADH coupling 14% and M1 ag 0.47.
Screening CCCNC(=O)c1c(N)n(-c2ccc3c(c2)OCO3)c2nc3ccccc3nc12 returned Abs 340nm 1.1, Fluor 339 460 1.4, M1 antagonist 0.13, Htt clearance -24, NADH coupling 9% and M1 ag 0.36.
`COC(=O)c1ccc(C(=O)OC)c(NC(=O)c2cc3ccccc3o2)c1` gave Abs 340nm 1, Fluor 339 460 1.1, M1 antagonist 0.016, NADH coupling 2% and M1 ag -0.14.
For CCOc1cccc(C2c3c(oc4cc(C)c(C)cc4c3=O)C(=O)N2CCCN(C)C)c1 (configuration not stated) the results were Abs 340nm 1.1, Fluor 339 460 1.1, M1 antagonist 0.23, NADH coupling 8% and M1 ag -0.35.
`CCC(Oc1ccc2c(c1)C(=O)CC(C)(C)O2)C(=O)NCCN1CCCCCC1` (configuration not stated) gave Abs 340nm 1.1, Fluor 339 460 5*, M1 antagonist -0.38, NADH coupling 17% and M1 ag 0.14.
Screening Cc1ccc2c(CC(=O)Nc3sccc3C(N)=O)coc2c1 returned Abs 340nm 1, Fluor 339 460 1.1, M1 antagonist -0.46, NADH coupling 4% and M1 ag -0.9.
For CNc1nn(-c2cccc(Cl)c2)nc1N the results were Abs 340nm 1.1, Fluor 339 460 1.2, M1 antagonist 0.61, NADH coupling 5% and M1 ag 1.5.
Screening CCOC(=O)C1CCCN(c2ncnc3c2[nH]c2cccc(OC)c23)C1 (configuration not stated) returned Abs 340nm 1.1, Fluor 339 460 3.7*, M1 antagonist -0.72, NADH coupling 8% and M1 ag -0.32.
For Clc1ccccc1-c1nnc2sc(-c3ccc4c(c3)OCO4)nn12 the results were Abs 340nm 1, Fluor 339 460 2.6*, M1 antagonist -0.24, Htt clearance 23, NADH coupling 17% and M1 ag -0.23.

Bioassay records deposited in PubChem by several laboratories.
